Reference: PubChem BioAssay AID1626 (SRMLSC, 2009)
“And” between values parts separate entries of the source, which are not always exact repeats. Equal entries are not always repeated. The campaign covered roughly 220,000 compounds. About 2,000 (0.91%) were called active. Roughly 2% stayed inconclusive and do not appear here. Only a sample is shown. Measured potencies and affinities stand elsewhere. Unmarked numbers belong to inactive results. Cut-off read from the data, not from the text of the source: inconclusive = inhibition above about 80% without an active follow-up result; inactive = below that; test concentration not stated here.

test: M. tuberculosis H37Rv growth inhibitors, H37Rv strain (AID 1626); settings: stronger effect = higher value, concentration not given here;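 note: bacteria incubated seven days before Alamar blue readout; 0% = bacteria only wells and 100% = bacteria with antibiotic wells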

Compound	inhibition
CN(CC(=O)Nc1ccccn1)S(=O)(=O)c1ccc(Cl)cc1	-2.26%
CN(C)/C=C1\N=C(c2ccccc2)OC1=O	8.41%
CC(=O)Oc1ccc2c(=O)c(Oc3ccccc3)c(C)oc2c1OC(C)=O	-17.4%
COc1ccc(-c2[nH]ncc2CNC(C)Cc2cccc(C)n2)cc1F (stereo not given)	0.91%
COc1ccc(CNC(=O)[C@@H]2CC=C[C@@H]3CCN(Cc4ccc(Cl)c(Cl)c4)C(=O)[C@@H]32)cc1	6.56%
Cc1ccc(CCN2CC(C(=O)NCCCN(C)Cc3ccccc3)CC2=O)cc1 (stereo not given)	2.65%
O=C1NC[C@H](c2ccccc2)N(CCc2cccc(F)c2)C1=O	-4.05%
CCOc1ccc(CCN2C(=O)C(=O)N([C@H](CCCN(C)Cc3ccccc3)CNCc3ccccc3)C[C@@H]2C(C)C)cc1	-12.7%
Cc1cc(C)nc(NS(=O)(=O)c2ccc(NC(=O)c3ccco3)cc2)n1	3.55%
O=C(Nc1ccc(Cl)cc1)OCc1cn(-c2ccc(Cl)cc2)nn1	-0.6%
O=C(CCN1CCCCC1)N/N=C/c1c[nH]c2ccccc12	-4.97%
Cc1ccc(C)c(N(C(=O)CS(=O)CC(=O)Nc2ccc3c(c2)OCO3)C(C)C(=O)NC2CCCC2)c1 (stereo not given)	-13.4%
CC1(C)CC(=O)C(C=Nc2ccc(N)cc2)=C(O)C1	0.045%
CC1(C)CC(=O)C(C=Nc2ccc(O)cc2)=C(O)C1	1.61%
O=C(O)c1c2c(nc3ccc(Cl)cc13)CCC2	-3.42%
COCCNC(=O)CSc1c2c(nc3ccc(Cl)cc13)CCCC2	0.54%
Oc1ccc(-n2cnnn2)cc1	-8.59%
CC(=O)Nc1ccc(Nc2cc(C)nc3c(-c4ccccc4)cnn23)cc1	72.8%
CCc1nccn1-c1cc(C(C)(C)C)nc2c(-c3ccc(Cl)cc3)cnn12	3.22%
Cc1cc(-c2ccccc2)n2ncc(-c3ccccc3)c2n1	7.91%
Cc1cc(NCCN2CCOCC2)n2ncc(-c3ccccc3)c2n1	8.29%
Cc1nccn1-c1cc(C(C)(C)C)nc2c(-c3ccccc3)cnn12	2.7%
Cc1cc(N)n2ncc(-c3ccccc3)c2n1	8.61%
O=C(COc1ccccc1)N1c2ccccc2Sc2ccccc21	-4.38%

Compound	inhibition
O=C(O)c1ccccc1SCC(=O)N1CCOCC1	7.09%
CCOc1cccc2sc(Cl)nc12	-8.06%
CN=C(SCc1ccccc1)c1c(O)n(C)c(=O)n(C)c1=O	-0.87%
C=CCN=C(SCC(=O)c1ccc(Cl)cc1)c1c(O)n(C)c(=O)n(C)c1=O	1.31%
CSC(=Nc1ccccc1)c1c(O)n(C)c(=O)n(C)c1=O	-1.82%
CN=C(SCc1cc2c(cc1Cl)OCO2)c1c(O)n(C)c(=O)n(C)c1=O	-0.46%
CCNC(=O)CC1S/C(=N/N=C(\C)c2ccccc2)NC1=O (stereo not given)	2.78%
O=C(CNC(=O)c1cccs1)c1ccc(F)cc1	4.53%
CCN(CC)S(=O)(=O)c1ccc(C(=O)OCC(=O)Nc2sc3c(c2C#N)CCCCC3)cc1	6.83%
COc1ccc(-c2cc(-c3ccccc3)[n+](C)c(-c3ccccc3)c2)cc1	2.49%
COc1ccc(-c2ccc(OC)cc2)cc1	-6.18%
CC(=O)Nc1cccc(C(=O)/C=C/c2ccc(/C=C/C(=O)c3cccc(NC(C)=O)c3)cc2)c1	2.15%
CC(=O)Nc1cccc(C(=O)/C=C/c2ccc(F)cc2)c1	16.5%
CCC(=O)Nc1cccc(C(=O)c2ccccc2)c1	25.8%
CC(=O)Nc1cccc(C(=O)/C=C/c2ccc(N(C)C)cc2)c1	8.2%
CCC(=O)Nc1cccc(C(=O)/C=C/c2cccs2)c1	31.2%
CC(=O)Nc1cccc(C(=O)/C=C/c2ccc[nH]2)c1	-13.8%
CC(C)CN1C(=O)C(NC(=O)C2CC2)(C(F)(F)F)C2=C1CC(C)(C)CC2=O (stereo not given)	-4.55%
COc1ccc(-n2c(SCC(=O)N/N=C/c3ccccc3OCC(=O)O)nc3ccccc3c2=O)cc1	-3.87%
COc1ccc(-c2cc(C(=O)OCC(=O)N(C)C)c3ccccc3n2)cc1	-8.2%
N#CCCN/N=C(\Cc1nc2ccccc2[nH]1)c1ccccc1	-0.45%
COc1cc(C(C)=O)ccc1COc1ccc(C(=O)OCC(=O)NC2CCS(=O)(=O)C2)cc1OC (stereo not given)	1.52%
O=C(O)CCn1cc(/C=C\C(=O)c2ccc(Cl)cc2)c(-c2cccc(Br)c2)n1	-1.2%
CCN(CC)CCCNc1cc(C)nc2cc(-c3cccs3)nn12	-2.4%

Compound	inhibition
CC(Oc1ccc(Cl)cc1Cl)c1nc(-c2ccc(NC(=O)c3ccccn3)cc2)no1 (stereo not given)	-3.67%
CC(Oc1ccc(Cl)cc1Cl)c1nc(-c2ccc(NC(=O)c3cccnc3)cc2)no1 (stereo not given)	76.2%
CCCOc1ccc(-c2nc(OC)c3ccccc3n2)cc1	77%
Nc1ccc(/C=C/C(=O)c2ccco2)cc1	78.3%
O=C(/C=C/c1ccc(Br)cc1)c1ccc(NC(=O)c2ccco2)cc1	10.8%
S=c1[nH]c2cc3ccccc3cc2[nH]1	73.9% and 72.9%
S=c1[nH]c2ccccc2[nH]1	-2.67%
O=C(Cc1ccc(S(=O)(=O)N2CCCC2)s1)Nc1nc2c(s1)CCCC2	1.89%
Cc1ccccc1COc1ccc(/C=C(\C#N)C(N)=O)cc1	6.69%
CCOc1ccc(OCCN(C)Cc2ccccc2)cc1	4.01%
COc1cc(-c2nc3ccc4ccccc4c3c3c2CCC3)ccc1O	20.8%
Cc1cc(-c2cccc([N+](=O)[O-])c2)nc2ccc3ccccc3c12	-9.17%
Oc1ccc(-c2nc3ccc4ccccc4c3c3c2CCC3)cc1O	1.26%
COc1cc(-c2nc3ccc4ccccc4c3c3c2CCC3)cc(OC)c1OC	-4.59%
Cc1ccc(/C=C/C(=O)NCc2ccncc2)cc1	7.66%
Cn1c(N)c(C(=O)COC(=O)C2CCCC2)c(=O)n(C)c1=O	-2.87%
Cc1ccc(S(=O)(=O)N(C)C)cc1NC(=S)NNC(=O)C(N)=O	1.54%
CCCCCCC(=O)N(O)C1CC(=O)N(c2ccc(Cl)cc2)C1=O (stereo not given)	7.87%
CCOCCOC(=O)c1cccc(NC(=O)OCC)c1	-3.13%
C=CCn1c(O)c(N=NC(=O)CNC(=O)/C=C/c2ccco2)c2ccccc21	-15.1%
O=[N+]([O-])c1ccc(O)c(/C=N/n2c(CO)nc3ccccc32)c1	-3.46%
Cc1cc2ncn(/N=C/c3cccnc3)c2cc1C	7.38%
Cc1cc2ncn(/N=C/c3cc(Br)ccc3O)c2cc1C	-5.04%
Cc1nc2ccccc2n1/N=C/c1cccnc1	-6.36%

Compound	inhibition
Cc1ccc(/C=N/n2c(C)nc3ccccc3c2=O)s1	-1.18%
OCc1nc2ccccc2n1/N=C/c1cccs1	1.55%
OCCN(CCO)CC(O)COc1ccc(C23CC4CC(CC(C4)C2)C3)cc1 (stereo not given)	24.6%
CCC1CCCCN1CCCNC(=O)Cn1nc(-c2ccc(C)cc2)ccc1=O (stereo not given)	-8.72%
O=C(CSc1nnc(-c2ccco2)n1Cc1ccco1)Nc1ccccc1	-2.58%
Cc1cccc(NP(=O)(Oc2ccccc2F)Oc2ccccc2F)c1C	1.18%
O=C(NCc1ccccc1)c1ccccc1-c1nc2ccccc2[nH]1	4.78%
CCOC(=O)Cc1c(C)nc2c(-c3ccc(Cl)cc3)c(C)[nH]n2c1=O	78.8%
Cc1ccc(-c2csc(NC(=O)CSc3nc(C)cc(=O)[nH]3)n2)cc1	1.91%
OC(c1cc(C(F)(F)F)nc2c(Cl)cc(Cl)cc12)C1CCCCN1 (stereo not given)	49.4%
Clc1ccc(-c2cc(-c3nnc4n3CCCCC4)c3ccccc3n2)cc1	71.9%
CCN(CC)S(=O)(=O)c1ccc(N2CCCC2)c(NC(=O)CC(C)(C)C)c1	-7.98%
O=C(Nc1cc(Sc2ccccn2)cc([N+](=O)[O-])c1)c1ccc(Cl)cc1	7.55%
COC(=O)c1cc(OC)c(OC)cc1NC(=S)Nc1cc(Cl)ccc1OC	-12%
O=C(Nc1nc(-c2cc3ccccc3oc2=O)cs1)c1ccco1	-2.76%
Nc1ccc(Nc2nc(-c3cc4ccccc4oc3=O)cs2)cc1	-8.26%
CC1=C(C(=O)Nc2ccccc2)C2(CCCCC2)C(C#N)=C(S)N1	-2.79%
Cc1ccc(S(=O)(=O)N(C)C)cc1NC(=O)COC(=O)CCC(=O)c1cccs1	0.54%
COc1ccc2c(c1)c(C(=O)CN1CCN(C(=O)c3ccco3)CC1)c(C)n2C	3.66%
Cc1ccc(NCC(=O)c2ccc([N+](=O)[O-])cc2)cc1	6.43%
COc1ccc(C(CC(=O)c2ccc(C)cc2)Nc2ccc([N+](=O)[O-])cc2)cc1 (stereo not given)	13.5%
CC1(C)CC(=O)c2sc(N3CCCCC3)nc2C1	1.75%
Fc1ccc(-c2nnn3c2nc(NCc2ccccc2)c2ccccc23)cc1	-3.18%
